Here are results for 27 compounds from PubChem BioAssay.

Active and inactive are the calls of the source. Unless noted, the rule behind the calls is not given here.

Assay [1] has as its system XIP peptide (Xip251-270) binding. Put plainly: small-molecule binders of XIP peptide, primary screen, biochemical, small-molecule microarray, fluorescence 635/667 nm, 0.1 µg/mL protein (AID 1182). To be noted: fluorescent protein binding, 635 nm, higher = more signal, called active from +8 up or from −8 down.
For assay [2], the system named is XIP peptide (Xip251-270). Briefly: small-molecule binders of XIP peptide, primary screen, biochemical, small-molecule microarray, fluorescence 635/667 nm, 0.5 µg/mL protein (AID 1183). The note with it: small-molecule microarray binding, fluorescence 635 nm; higher = more signal.
A short description of assay [3]: Plasmodium falciparum growth inhibition, primary screen, strain 3D7, DAPI fluorescence, 100 nL (AID 1184).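 Note: parasites grown inside human red blood cells in medium with human serum.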 To be noted: P. falciparum 3D7 growth, 3 d, higher = more signal.
Assay [4] addresses Homeobox protein Hox-A13 (Mus musculus) (UniProt Q62424). Put plainly: inhibitors of HoxA13-DNA binding, primary screen, biochemical, fluorescence polarization, labeled oligonucleotide (AID 1185). The note with it: 15 min, higher = more signal, called active from +8 up or from −8 down. On the technique in general: Fluorescence polarisation rises when a labelled molecule tumbles more slowly, as on binding a larger partner.

Assay [5] in a line: inhibitors of hydroxyurea-induced Chk1 phosphorylation, primary screen, imaging, HeLa, phospho-Chk1 antibody, percent positive cells (AID 1186). To be noted: hydroxyurea-induced phospho-Chk1 immunofluorescence imaging, higher = more signal.
The nature of assay [6]: inhibitors of hydroxyurea-induced Chk1 phosphorylation, primary screen, imaging, HeLa, phospho-Chk1 nuclear intensity (AID 1187). To be noted: hydroxyurea-induced phospho-Chk1 immunofluorescence imaging, higher = more signal.

Homeobox protein Hox-A13 (Mus musculus), sequence (Q62424 whole entry, looked up): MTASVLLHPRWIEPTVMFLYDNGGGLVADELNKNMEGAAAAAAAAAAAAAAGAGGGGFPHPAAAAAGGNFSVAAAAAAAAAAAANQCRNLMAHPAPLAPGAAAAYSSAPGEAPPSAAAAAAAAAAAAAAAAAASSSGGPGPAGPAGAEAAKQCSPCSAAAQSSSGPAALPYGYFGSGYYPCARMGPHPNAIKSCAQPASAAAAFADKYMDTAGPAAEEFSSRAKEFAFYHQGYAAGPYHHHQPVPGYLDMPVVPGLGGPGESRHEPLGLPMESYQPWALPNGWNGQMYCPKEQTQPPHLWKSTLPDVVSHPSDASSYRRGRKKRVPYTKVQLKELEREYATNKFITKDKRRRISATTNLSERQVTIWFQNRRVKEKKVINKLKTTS

Consider `[N-]=[N+]=NCc1ccccc1[C@H]1OC(c2ccc(OCCCO)cc2)=N[C@@]1(Cc1ccccc1N=[N+]=[N-])C(=O)NCCN1CCOCC1`, for which the composite z-score in assay [1] was 0.175 (inactive); in assay [2] it was 0.795. The z-score in assay [3] is -2.21; in assay [4], -3.06 (inactive); in assay [5], 0.0262 (inactive); in assay [6], -0.0057 (inactive).

`CC(C)c1ccc(NN2C(C(O)c3cccs3)C=CC3C(=O)N(c4ccccc4)C(=O)C32)cc1` (configuration not stated): the composite z-score is 0.213 (inactive) in assay [1] and 0.499 in assay [2]. For the same compound, the z-score in assay [3] is -0.512; in assay [4], -3.33 (inactive); in assay [5] it was 0.847 (inactive); in assay [6], 0.219 (inactive).

In the case of `Cc1ccc(S[C@]2(C(=O)O)CC(=O)N(Cc3ccccc3C(F)(F)F)[C@@H]2c2ccc(CO)cc2)cc1`, the results for the composite z-score in assay [1] and in assay [2] were -0.161 (inactive) and -0.174, respectively. Further, the z-score in assay [3] was 0.212; in assay [4], -3.21 (inactive); in assay [5], -0.511 (inactive); in assay [6], -0.53 (inactive).

As to `C=CC[C@]1(C(=O)N2CCOCC2)N=C(c2ccc(OCCCO)cc2)O[C@H]1c1ccccc1CN=[N+]=[N-]`, the composite z-score was 0.349 (inactive) in assay [1] and 0.836 in assay [2]. Moreover, the z-score is -2.33 in assay [3], -4.04 (inactive) in assay [4], -0.552 (inactive) in assay [5] and -0.429 (inactive) in assay [6].

As for `Cc1ccccc1C(O)C1C=CC2C(=O)N(C)C(=O)C2N1Nc1ccc([N+](=O)[O-])cc1[N+](=O)[O-]` (configuration not stated), the values for the composite z-score in assay [1] and in assay [2] were 3.99 (inactive) and 0.476, respectively. For the same compound, the z-score in assay [3] is 0.368; in assay [4], -4.08 (inactive); in assay [5], 0.348 (inactive); in assay [6] it was -0.0828 (inactive).

Take `NCCCCCCNC(=O)[C@H]1C[C@H]2C(=O)N3CCC[C@H]3C(=O)N2[C@H]1c1ccc(O)cc1`: the composite z-score in assay [1] was -0.118 (inactive); in assay [2] it was 0.451. Moreover, the z-score in assay [3] is 0.0311; in assay [4], -2.4 (inactive); in assay [5], -0.0342 (inactive); in assay [6] it was 0.0369 (inactive).

On to `CCN(CC)c1ccc(N2CC=CC34O[C@@H]5/C=C\CCCOC(=O)C5[C@H]3C(=O)N(CCCCCO)[C@@H]4C2=O)cc1` (some centres not stated), for which the composite z-score in assay [1] was -0.0261 (inactive); in assay [2], 0.0595. Also, the z-score in assay [3] was 1.98; in assay [4], -5.15 (inactive); in assay [5], -0.0764 (inactive); in assay [6], 0.34 (inactive).

For the compound `C[C@]12C(=O)N(CCCCCO)[C@@H]3C(=O)N(c4ccc(Cl)cc4)CC=CC31O[C@@H]1/C=C\CCCOC(=O)C12` (some centres not stated), the figures for the composite z-score in assay [1] and in assay [2] were 0.951 (inactive) and 0.0211, respectively. The z-score in assay [3] is 1.77; in assay [4], -4.29 (inactive); in assay [5], 0.0276 (inactive); in assay [6] it was 0.596 (inactive).

Take `CN(C)CCCN1C(=O)[C@@]2(Cc3ccccc31)c1ccccc1C(=O)N(Cc1ccccc1)[C@H]2c1ccc(CO)cc1`: the composite z-score in assay [1] was 0.0022 (inactive); in assay [2], 0.324. In addition, the z-score was -1.47 in assay [3], 1.06 (inactive) in assay [4], -0.384 (inactive) in assay [5] and -0.682 (inactive) in assay [6].

As to `Cc1ccc(S[C@]2(C(=O)NCCN3CCOCC3)CC(=O)N(C3Cc4ccccc4C3)[C@@H]2c2ccc(CO)cc2)cc1`, the composite z-score is 0.487 (inactive) in assay [1] and 0.547 in assay [2]. Further, the z-score in assay [3] is -0.196; in assay [4], -4.63 (inactive); in assay [5], 0.672 (inactive); in assay [6], 1 (inactive).

For `COC(=O)[C@@]1(Cc2ccc(OC)cc2)[C@H]2c3cc(C(=O)N4CCCC4)n(Cc4ccc(C)o4)c3C[C@H]2CN1C(=O)c1ccccc1`, the composite z-score was 0.0373 (inactive) in assay [1] and 0.283 in assay [2]. For the same compound, the z-score in assay [3] is -1.77; in assay [4], -5.91 (inactive); in assay [5], -0.683 (inactive); in assay [6], -1.38 (inactive).

In the case of `C[C@@H]1ON(c2ccccc2)[C@H](c2ccccc2)[C@H]1C(=O)N1C(=O)OC[C@H]1Cc1ccccc1`, the composite z-score is 0.0959 (inactive) in assay [1] and 0.351 in assay [2]. In addition, the z-score in assay [3] is -1.96; in assay [4], -1.4 (inactive); in assay [5], -0.673 (inactive); in assay [6], -0.308 (inactive).

In the case of `O=C1N(CCS(=O)(=O)c2ccccc2)Cc2ccccc2C[C@@]12COC(c1ccc(OCCCO)cc1)=N2`, the composite z-score in assay [1] was 0.913 (inactive); in assay [2] it was 0.82. Moreover, the z-score in assay [3] was -2.05; in assay [4], -4.6 (inactive); in assay [5], -1.03 (inactive); in assay [6], -1.29 (inactive).

With `COC(=O)[C@@]1(Cc2ccccc2)[C@H]2c3cc(C(=O)N(C)C)n(Cc4ccc(O)c(OC)c4)c3C[C@H]2CN1C(=O)c1ccccc1`, the composite z-score is 0.332 (inactive) in assay [1] and 0.664 in assay [2]. The z-score is -1.55 in assay [3], -5.2 (inactive) in assay [4], 0.197 (inactive) in assay [5] and -0.0257 (inactive) in assay [6].

`CC1C=C(CCCO)C=C(C(=O)OCCS(C)(=O)=O)C(C(=O)OCCS(C)(=O)=O)=CN1Cc1cccc(OC(F)(F)F)c1` (configuration not stated): the composite z-score is 0.392 (inactive) in assay [1] and -0.0318 in assay [2]. Further, the z-score in assay [3] is -2.67; in assay [4], -7.2 (inactive); in assay [5], -0.0917 (inactive); in assay [6] it was 0.397 (inactive).

In the case of `C=CCOC(=O)[C@@H]1[C@H]2C(=O)O[C@H](c3ccccc3)[C@H](c3ccccc3)N2[C@H](c2ccc(OCCOC(=O)[C@@H]3C[C@@H]4C(=O)N5CCC[C@H]5C(=O)N4[C@@H]3c3cccc(OCCO)c3)cc2)[C@@]12C(=O)Nc1ccc(I)cc12`, the composite z-score was 0.284 (inactive) in assay [1] and 0.632 in assay [2]. In addition, the z-score in assay [3] is -1.72; in assay [4], 1.17 (inactive); in assay [5], 0.021 (inactive); in assay [6], 0.318 (inactive).

For the compound `C=CCC(OC(C)=O)[C@@H]1[C@@H](N(Cc2cc3ccccc3o2)C(=O)Cc2ccc(OC)cc2)c2cc(OCCCO)ccc2N1C(=O)c1ccc(-c2ccccc2)cc1` (some centres not stated), the composite z-score in assay [1] is -0.341 (inactive); in assay [2] it was -0.236. In addition, the z-score was -2.84 in assay [3], -1.11 (inactive) in assay [4], 0.298 (inactive) in assay [5] and 0.549 (inactive) in assay [6].

Regarding `Cc1cc(C)c(C(O)C2C=CC3C(=O)N(c4ccccc4)C(=O)C3N2Nc2ccc([N+](=O)[O-])cc2)c(C)c1` (configuration not stated), the composite z-score in assay [1] was 0.756 (inactive); in assay [2], 0.783. Further, the z-score in assay [3] is -0.569; in assay [4], -1.86 (inactive); in assay [5], 0.487 (inactive); in assay [6], 0.596 (inactive).

Turning to `COCCOC(=O)N1C(=O)[C@@]2(c3cc(C#CCNC(N)=O)ccc31)[C@H](C(N)=O)[C@H]1C(=O)O[C@H](c3ccccc3)[C@H](c3ccccc3)N1[C@@H]2c1ccc(OCCO)cc1`, the composite z-score in assay [1] is -0.0439 (inactive); in assay [2], 0.549. Besides, the z-score is 0.101 in assay [3], -2.08 (inactive) in assay [4], 0.358 (inactive) in assay [5] and 0.489 (inactive) in assay [6].

Regarding `COCC(=C=CC[C@@H](O)c1ccccc1OCCO)C[C@@H](O)c1ccccn1`, the composite z-score in assay [1] is 0.416 (inactive); in assay [2] it was 0.76. Also, the z-score in assay [3] is -0.991; in assay [4], -6.18 (inactive); in assay [5], 0.413 (inactive); in assay [6] it was 0.289 (inactive).

As to `COc1ccc([Si](C)(C)[C@H]2[C@H](CCn3cc(CCO)nn3)O[C@@]3(C(=O)N(Cc4cccc(N5C(=O)c6cccc7cccc5c67)c4)c4ccccc43)[C@@H]2C)cc1`, the composite z-score in assay [1] was 0.979 (inactive); in assay [2] it was 0.697. For the same compound, the z-score was -2.55 in assay [3], -2.56 (inactive) in assay [4], -0.854 (inactive) in assay [5] and 0.0226 (inactive) in assay [6].

With `CN(C)C(=O)[C@@]1(CCC(=O)OC(C)(C)C)COC(c2ccc(OCCCO)cc2)=N1`, the values for the composite z-score in assay [1] and in assay [2] were 0.9 (inactive) and 0.846, respectively. For the same compound, the z-score is 0.388 in assay [3], -3.81 (inactive) in assay [4], -0.0526 (inactive) in assay [5] and 0.337 (inactive) in assay [6].

Turning to `NC(=O)NCC#Cc1ccc2c(c1)[C@]1(C(=O)N2)[C@H](c2ccc(OCCO)cc2)N2[C@H](c3ccccc3)[C@H](c3ccccc3)OC(=O)[C@H]2[C@@H]1C(=O)N1CCCCCCC1`, the figures for the composite z-score in assay [1] and in assay [2] were 2.2 (inactive) and 0.501, respectively. In addition, the z-score in assay [3] is -0.765; in assay [4] it was -9.12 (active); in assay [5] it was -0.0375 (inactive); in assay [6], -0.265 (inactive).

Take `COc1ccc(C(=O)Nc2ccc(CN3C(=O)[C@@]4(O[C@@H](CC(=O)N5Cc6ccccc6C[C@H]5CO)[C@H]([Si](C)(C)c5ccc(OC)cc5)[C@H]4C)c4ccccc43)cc2)cc1`: the composite z-score in assay [1] is 1.38 (inactive); in assay [2], 0.701. The z-score is -1.23 in assay [3], -2.48 (inactive) in assay [4], 0.175 (inactive) in assay [5] and 0.514 (inactive) in assay [6].

Consider `CCOC(=O)C[C@H]1[C@H](OC(=O)Cc2ccc3c(c2)OCO3)[C@@H](NC(=O)c2ccccc2)c2cc(OCCCO)ccc2N1C(=O)c1ccc2ccccc2n1`, for which the composite z-score in assay [1] is -0.263 (inactive); in assay [2], -0.101. Also, the z-score is 0.93 in assay [3], -3.68 (inactive) in assay [4], -0.467 (inactive) in assay [5] and -0.259 (inactive) in assay [6].

Regarding `CCN(CC)c1ccc(N2CC=CC34O[C@@H]5/C=C\CCCOC(=O)C5[C@H]3C(=O)N(CCCCCCO)[C@@H]4C2=O)cc1` (some centres not stated), the composite z-score in assay [1] is 1.51 (inactive); in assay [2] it was 0.897. Besides, the z-score is -0.789 in assay [3], -5.09 (inactive) in assay [4], -0.0771 (inactive) in assay [5] and 1.02 (inactive) in assay [6].

For `C=CCC(OC(C)=O)[C@@H]1[C@@H](N(Cc2ccc(-c3cccc(C(F)(F)F)c3)o2)C(=O)c2cccc3ccccc23)c2cc(OCCCO)ccc2N1C(=O)c1ccc(-c2ccccc2)cc1` (some centres not stated), the composite z-score is -0.0517 (inactive) in assay [1] and -0.131 in assay [2]. Besides, the z-score in assay [3] was -3; in assay [4], -2.39 (inactive); in assay [5] it was -0.403 (inactive); in assay [6], -0.16 (inactive).
